Each compound was assayed on Plasmodium falciparum (assay: GSK_TCMDC: Inhibition of Plasmodium falciparum 3D7 in whole red blood cells, using parasite LDH activity as an index of growth. Test compounds present at 2uM).
Format: functional

SMILES	Inhibition [%]
CN(C)CCCOc1ccc(CNCC(C)(C)c2nc(-c3ccc(Cl)c(O)c3)c(-c3ccncc3)[nH]2)cc1.Cl	100
Cc1cc(C(=O)CN2C(=O)NC3(CCOc4ccccc43)C2=O)c(C)n1Cc1ccco1 (stereo unspecified)	93
Cc1cc(C)c(S(=O)(=O)N2CCCCC(c3cccc(C(F)(F)F)c3)=N2)c(C)c1	94
Cc1cccc2nc(-c3ccc(-c4ccc(C(=O)NCCc5cn(C)cn5)cc4)s3)[nH]c12	88
N#Cc1ccc(CN2CCC(Oc3ccc(NC(=O)c4ccco4)cc3Cl)C2)cc1.O=C(O)C(F)(F)F (stereo unspecified)	95
Cl.Oc1cccc(Nc2ccnc3cc(-c4ccncc4)ccc23)c1	100
COc1ccc(O)c(C(=O)NCCc2ccc(OC)c(-c3ccc(C(C)(C)C)cc3)c2)c1	88
O=C(O)C(F)(F)F.Oc1ccc2[nH]c(-c3cccc(F)c3)nc2c1CNCc1ccccc1	92
CCCc1cc(Cc2cnc(N)nc2N)cc(CC)c1O.Cl	87
Br.CCCCCCCCn1c2c(c(=N)c3c1CCC3)CCC2	99
CCOc1cc(NCCCNc2ncc([N+](=O)[O-])cc2C)nc2ccccc12	84
CCC(CC)n1c(COC)cc2c3c(N)nc(N)nc3ccc21	95
CCN(CC)CCN(Cc1ccc(-c2ccc(C(F)(F)F)cc2)cc1)C(=O)Cn1c(CCc2ccc(F)cc2)nc(=O)c2sccc21.O=C(O)C(O)C(O)C(=O)O	99
c1ccc2[nH]c(-c3ccc(-c4ccc(CN5CCN(c6ccncc6)CC5)cc4)s3)nc2c1	100
O=c1cc(NCCCNCc2ccc3c(c2)OC(F)(F)O3)[nH]c2ccccc12	100
Cc1nc2nc(N)nc(N)c2c(C)c1Cc1cccc(C(N)=O)c1.Cl	91
COc1ccccc1C1CCN(C2CCC(NC(=O)/C=C/c3cc(F)cc(F)c3)CC2)CC1 (stereo unspecified)	91
Cl.O=S(=O)(c1ccc(OCc2ccc(Cl)cc2)cc1)c1cc2c(cc1OCc1ccccc1)CCN(C1CCC1)CC2	89
Cc1ccc2[nH]c(C)cc(=NN=Cc3cccc(F)c3)c2c1	99
COc1cc(NC(=O)N2CCc3cc(OC)c(OCCN4CCCCC4)cc32)cc(C(F)(F)F)c1.O=C(O)C(=O)O	93
C=C(C)C1CC=C(CN2CCC(N3CCc4cc(NC(=O)c5cc(C)on5)ccc43)C2)CC1 (stereo unspecified)	90
CC(=O)Nc1nc(C(=O)Nc2cccc(-c3cccc(-c4nc5ccccc5[nH]4)c3)c2)cs1	100
Cc1cccc2nc(-c3cccc(-c4ccc(NC(=O)C(C)CN5CCOCC5)cc4)c3)[nH]c12 (stereo unspecified)	93
COc1cc2nc(C)nc(Nc3ccc(Cc4ccccc4)cc3)c2cc1OC.Cl	100
CC(C)Oc1cc2c(cc1NS(=O)(=O)c1ccc(-c3ccc(Cl)cc3)cc1F)CCN(C)CC2.Cl	88
COc1cc2nc(N(C)C)nc(Nc3ccc4c(cnn4Cc4ccccc4)c3)c2cc1OC	100

These compounds were tested on Plasmodium falciparum (assay: GSK_TCMDC: Inhibition of Plasmodium falciparum Dd2 in whole red blood cells, using parasite LDH activity as an index of growth. Test compounds present at 2uM).
Format: functional

SMILES	Inhibition [%]
Cc1cc(C(=O)Nc2nc(-c3ccccn3)nc3ccsc23)no1	90
Cc1cc(=NN=CC=Cc2ccccc2)c2ccc(F)cc2[nH]1	30
NC(=O)c1cccc(C(=O)Nc2cccc(-c3ccc(-c4nc5ccccc5[nH]4)s3)c2)c1	69
Cc1cc2ncn(-c3nccc(NCc4ccc(F)c(C)c4)n3)c2cc1C.O=C(O)C(F)(F)F	82
CN(C)c1ccc(N2C(N)=NC(N)=NC23CCCC3)cc1.Cl	0
CCNc1cc(C(=O)N[C@@H](Cc2ccccc2)[C@H](O)CNC(CC)c2cccc(Cl)c2)cc(N2CCCC2=O)c1.Cl (stereo partly specified)	99
CC(C)CCN1CCCN(Cc2cccc(NC(=O)c3cc4ccccc4s3)c2)CC1.O=C(O)C(F)(F)F	8
N/C(=N\c1cccc(Cc2ccccc2)n1)NCc1ccccc1	52
FC(F)(F)c1ccc2c(NN=Cc3cccc(Cl)c3)ccnc2c1	59
Cn1nc(-c2ccc(NC(=O)Nc3cc(C(F)(F)F)ccc3F)c(F)c2)c2cnc(NCCCn3ccnc3)nc21.O=C(O)C(F)(F)F	97
Oc1ccc2[nH]cc(C3CCN(CCCCCCCCCN4CCC(c5c[nH]c6ccc(O)cc56)CC4)CC3)c2c1	2
COc1ccc(N2C(=O)C3C(C2=O)C2(C)c4ccccc4C3(C)c3ccccc32)c([N+](=O)[O-])c1 (stereo unspecified)	54
COc1ccc(Cl)cc1NC(=O)Nc1cc(C)nc2ccccc12	99
CC1(C)CN(CCC2CCC(NC(=O)/C=C/c3ccccc3F)CC2)Cc2ccc(C#N)cc21.Cl (stereo unspecified)	82
CN(C)CCCOc1ccc(CNCC(C)(C)c2nc(-c3ccc(Cl)c(O)c3)c(-c3ccncc3)[nH]2)cc1.Cl	58
Cc1cc(C(=O)CN2C(=O)NC3(CCOc4ccccc43)C2=O)c(C)n1Cc1ccco1 (stereo unspecified)	42
Cc1cc(C)c(S(=O)(=O)N2CCCCC(c3cccc(C(F)(F)F)c3)=N2)c(C)c1	95
Cc1cccc2nc(-c3ccc(-c4ccc(C(=O)NCCc5cn(C)cn5)cc4)s3)[nH]c12	8
N#Cc1ccc(CN2CCC(Oc3ccc(NC(=O)c4ccco4)cc3Cl)C2)cc1.O=C(O)C(F)(F)F (stereo unspecified)	95
Cl.Oc1cccc(Nc2ccnc3cc(-c4ccncc4)ccc23)c1	99

SMILES	Inhibition [%]
COc1ccc(O)c(C(=O)NCCc2ccc(OC)c(-c3ccc(C(C)(C)C)cc3)c2)c1	91
O=C(O)C(F)(F)F.Oc1ccc2[nH]c(-c3cccc(F)c3)nc2c1CNCc1ccccc1	55
CCCc1cc(Cc2cnc(N)nc2N)cc(CC)c1O.Cl	0
Br.CCCCCCCCn1c2c(c(=N)c3c1CCC3)CCC2	93
CCOc1cc(NCCCNc2ncc([N+](=O)[O-])cc2C)nc2ccccc12	64
CCC(CC)n1c(COC)cc2c3c(N)nc(N)nc3ccc21	0
CCN(CC)CCN(Cc1ccc(-c2ccc(C(F)(F)F)cc2)cc1)C(=O)Cn1c(CCc2ccc(F)cc2)nc(=O)c2sccc21.O=C(O)C(O)C(O)C(=O)O	90
c1ccc2[nH]c(-c3ccc(-c4ccc(CN5CCN(c6ccncc6)CC5)cc4)s3)nc2c1	100
O=c1cc(NCCCNCc2ccc3c(c2)OC(F)(F)O3)[nH]c2ccccc12	94
Cc1nc2nc(N)nc(N)c2c(C)c1Cc1cccc(C(N)=O)c1.Cl	0
COc1ccccc1C1CCN(C2CCC(NC(=O)/C=C/c3cc(F)cc(F)c3)CC2)CC1 (stereo unspecified)	15
Cl.O=S(=O)(c1ccc(OCc2ccc(Cl)cc2)cc1)c1cc2c(cc1OCc1ccccc1)CCN(C1CCC1)CC2	13
Cc1ccc2[nH]c(C)cc(=NN=Cc3cccc(F)c3)c2c1	99
COc1cc(NC(=O)N2CCc3cc(OC)c(OCCN4CCCCC4)cc32)cc(C(F)(F)F)c1.O=C(O)C(=O)O	10
C=C(C)C1CC=C(CN2CCC(N3CCc4cc(NC(=O)c5cc(C)on5)ccc43)C2)CC1 (stereo unspecified)	95
CC(=O)Nc1nc(C(=O)Nc2cccc(-c3cccc(-c4nc5ccccc5[nH]4)c3)c2)cs1	82
Cc1cccc2nc(-c3cccc(-c4ccc(NC(=O)C(C)CN5CCOCC5)cc4)c3)[nH]c12 (stereo unspecified)	30
COc1cc2nc(C)nc(Nc3ccc(Cc4ccccc4)cc3)c2cc1OC.Cl	99
CC(C)Oc1cc2c(cc1NS(=O)(=O)c1ccc(-c3ccc(Cl)cc3)cc1F)CCN(C)CC2.Cl	2
COc1cc2nc(N(C)C)nc(Nc3ccc4c(cnn4Cc4ccccc4)c3)c2cc1OC	100
